# Experimental data as given in PubChem BioAssay (EPA / NIEHS).
# Active and inactive are the calls of the source. The calls were made as follows: active = hit-call score of the fitted dose curve at least 0.9, where 1 is the maximum; inactive = score below 0.9.
# Read-out: Interferon-gamma inducible Protein 10 (IP10), CXCL10 (gene 3627)
# Experiment: BSK_BE3C_IP10: BioMAP Diversity Plus: BE3C Assay for Interferon-gamma inducible Protein 10 (IP10) Biomarker Activity (AID 2283034)
# Conditions: primary human bronchial epithelial cells; actives raise or lower the signal
# Procedure: BSK_BE3C is a cell-based, multiplexed-readout assay that uses bronchial epithelial cell, a human lung primary cell, with measurements taken at 24 hours after chemical dosing in a 96-well plate.BSK_BE3C_IP10 is an assay component measured in the BSK_BE3C assay. It measures IP-10 antibody related to regulation of gene expression using ELISA technology.Data from the assay component BSK_BE3C_IP10 was analyzed into 1 assay endpoint. This assay endpoint, BSK_BE3C_IP10, was analyzed with bidirectional fitting relative to DMSO as the negative control and baseline of activity. Using a type of binding reporter, gain or loss-of-signal activity can be used to understand changes in the signaling as they relate to the gene CXCL10. Furthermore, this assay endpoint can be referred to as a primary readout, because this assay has produced multiple assay endpoints where this one serves a signaling function. To generalize the intended target to other relatable targets, this assay endpoint is annotated to the cytokine intended target family, where the subfamily is chemotactic factor.
# The levels of cell surface (or secreted, indicated by the prefix "s") biomarker endpoints were measured by ELISA. Overt cytotoxicity to cells in confluent adherent cultures (all systems other than the BT system) was assessed by measuring total protein levels using sulforhodamine B (SRB) staining in parallel cultures at the time of biomarker measurements, indicated as SRB endpoints. For proliferation assays for adherent cell types, individual cell types are cultured at sub-confluence and relative cell numbers quantified by SRB staining at time points optimized for each system (48 h: 3C and CASM3C systems; 72 h: BT and HDF3CGF systems; 96 h: SAg system). SRB was performed by staining cells with 0.1% SRB after fixation with 10% TCA and reading wells at 560 nm.Viability and proliferation of PBMC (T cells) was quantified by Alamar Blue reduction for the SAg and BT systems. For PBMC viability (referred to as PBMC Cytotoxicity within the assay endpoint names), cells were plated (75,000/well in a 96-well plate) and then chemical samples added for 1 h before addition of activators, SEB and TSST-1 (20 ng/mL final concentration each). Cells were incubated for 90 h. Then, Alamar Blue (20 uL/well) (Invitrogen, Cat DAL1100) was added for 6 h, and the plates were read with a fluorescence microplate reader at 546/580 nm (excitation/emission). For PBMC proliferation, cells were plated and activated as above but incubated for only 16 h prior to addition of Alamar Blue. Plates were read after 6 h.
SMILES,outcome,AC50
Cc1ccc(C(C)(C)C)c(O)c1,inactive,–
CC(C)(O)c1ccc(CNC(=O)c2cccnc2Oc2ccc(F)cc2)cc1,inactive,–
NCCOCCOCCN,inactive,–
C#CC(O)C(CC)CCCC (stereo not given),inactive,–
CSc1ccc(Oc2ccc(S(N)(=O)=O)cc2CN(C)C)cc1C,inactive,–
CC(=O)[C@@]1(O)CC[C@H]2[C@@H]3CCC4=CC(=O)CC[C@]4(C)[C@H]3CC[C@@]21C,inactive,–
NC1CCCCC1,inactive,–
COC(=O)CCCC(=O)OC,inactive,–
CCc1nc(N)nc(N)c1-c1ccc(Cl)cc1,inactive,–
CC(=O)OC1CC(C)OC(C)O1 (stereo not given),inactive,–
CN(C)C(=O)NC1(c2ccccc2)CCN(CC[C@@]2(c3ccc(F)c(F)c3)CN(C(=O)c3ccccc3)CCO2)CC1,inactive,–
CO[C@@H]1COCC[C@@H]1N[C@@H]1CC[C@@](C(=O)N2CCc3ncc(C(F)(F)F)cc3C2)(C(C)C)C1,inactive,–
Cc1cc(Cc2ccc(N)c(C)c2)ccc1N,inactive,–
CCCCC(CC)COC(=O)CCCCCCCC(=O)OCC(CC)CCCC (stereo not given),inactive,–
CCCCOC(=O)CCCCC(=O)OCCCC,inactive,–
O=[Si]=O,inactive,–
C=CCc1ccc(OC)c(OC)c1,inactive,–
CCCCCCC(CCCCCCCCCCC(=O)OCC(COC(C)=O)OC(C)=O)OC(C)=O (stereo not given),–,11.4 µM (active)
O=C(O)CC(O)(CC(=O)O)C(=O)O,inactive,–
c1ccc2occc2c1,inactive,–

SMILES,outcome,AC50
O=C1c2c(O)cccc2Cc2cccc(O)c21,inactive,–
CC(C)(C)c1ccccc1,inactive,–
CC(=O)CC(c1ccccc1)c1c(O)c2ccccc2oc1=O (stereo not given),inactive,–
CCC(C)N(C)C(=O)c1cc2ccccc2c(-c2ccccc2Cl)n1 (stereo not given),inactive,–
S=c1[nH]c2ccccc2s1,inactive,–
CCCCc1nc2cccnc2n1Cc1ccc(-c2ccccc2-c2nnn[nH]2)cc1,inactive,–
C/C=C/c1ccc(OC)cc1,inactive,–
O=C(O)c1[nH]n(-c2ccc(S(=O)(=O)O)cc2)c(=O)c1N=Nc1ccc(S(=O)(=O)O)cc1,inactive,–
Cc1c(C)c2c(c(C)c1O)CCC(C)(COc1ccc(CC3SC(=O)NC3=O)cc1)O2 (stereo not given),–,14.2 µM (active)
CCCCC(CC)CO (stereo not given),inactive,–
CCOCCOCCO,inactive,–
O=C1NC(=O)C(c2ccccc2)(c2ccccc2)N1,inactive,–
COC(=O)CCC(=O)OC,inactive,–
CCc1cc(C2=C(C(=O)O)N(c3ccccc3C(F)(F)F)S(=O)(=O)c3ccccc32)cc2c1OCO2,inactive,–
CC(C)OC(=O)C(C)(C)Oc1ccc(C(=O)c2ccc(Cl)cc2)cc1,inactive,–
CC1(C)C(=O)NC(=O)N1CO,inactive,–
CN(C)CCCN1c2ccccc2Sc2ccc(Cl)cc21,–,30.5 µM (active)
CC(C)NCC(O)c1ccc(O)c(O)c1 (stereo not given),inactive,–
O=C(NS(=O)(=O)/C=C/c1cccs1)c1ccc(F)cc1Br,–,32.6 µM (active)
OCC(CO)n1cnc(-c2ccc(F)cc2)c1-c1ccnc(Oc2ccccc2)n1,inactive,–
